Consider 11 compounds from PubChem BioAssay (NCATS).

SMILES strings stand for the structures. Results filed as inconclusive are left out. Activity calls are given as the source filed them. The call rests on the fitted dose curve; in most records, active means well fitted inhibition curve with a large enough effect; inconclusive means small, poorly fitted or top-dose-only effect; inactive means flat fitted curve, though single readings scatter.
On the % scale 0 is the no-effect control and ±100 the full control effect.

The nature of the experiment: P-glycoprotein substrates identified in KB-8-5-11 adenocarcinoma cell line, qHTS therapeutic library screen (AID 1346987). Further: nearly all actives have a fitted effect of over 65% in size. Conditions: KB-8-5-11 (P-gp overexpressing) viability, CellTiter-Glo, 72 h; series mostly up to 44.5 µM; activity change, negative = cytotoxicity: at the top concentration. Put shortly:
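Luminescence from CellTiter-Glo, read 5 min after addition, quantified survival of KB-8-5-11 (P-gp-overexpressing) cells exposed to compounds for 72 h. AC50 was derived from concentration-response curves.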
In general terms: In qHTS, concentration-response curves come from the screen itself.
As for `COC(=O)c1cc(CN2CCN(C(=N)N)CC2)cc(C(=O)N2CCN(C(=O)c3ccc(C(=N)N)cc3)CC2)c1`, the compound was classed as inactive.

Regarding `C=CC1(C)C=C2C(O)CC3C(C)(C(=O)O)CCCC3(C)C2CC1` (stereo unspecified), the compound was classed as inactive.

As to `FC(F)(F)c1cc(C(F)(F)F)c2ccc3nc(-c4nnco4)cn3c2n1`, the “activity change, negative = cytotoxicity” value was 5.16% (inactive).

In the case of `CO[C@@H](Cc1ccc(OCCc2nc(-c3ccccc3)oc2C)c2ccsc12)C(=O)O`, the result was inactive.

For the compound `CC1(C)CC[C@]2(C(=O)O)CC[C@]3(C)C(=CCC4[C@@]5(C)C[C@@H](O)[C@H](O)C(C)(C)C5CC[C@]43C)[C@@H]2[C@@H]1O` (stereo partly specified), the “activity change, negative = cytotoxicity” value was -3.96% [at 17.3 µM] (inactive).

Regarding `C[C@H](NCc1ccc(OCc2ccccc2F)cc1)C(N)=O`, the compound was called inactive.

In the case of `CC(=O)N1CCN(NC(=O)c2ccc(F)cc2)CC1`, the outcome was inactive.

Consider `COc1cc(NC(=O)c2ccccn2)ccc1Cl`, for which the outcome was inactive.

In the case of `O=C(OCC12OC1C=CC(OC(=O)c1ccccc1)C2O)c1ccccc1` (stereo unspecified), the “activity change, negative = cytotoxicity” value is 5.62% (inactive).

Turning to `COc1ccc(/C=C/C(=O)O[C@@H]2[C@@H](O)[C@H](C)O[C@@H](OC3C4C=COC(O[C@@H]5O[C@H](CO)[C@@H](O)[C@H](O)[C@H]5O)C4C4(CO)OC34)[C@@H]2O)cc1OC` (stereo partly specified), the “outcome” value was “inactive [at 17.3 µM]”.

Take `CC1=CC[C@]2(C(=O)O[C@@H]3O[C@H](CO[C@@H]4O[C@H](CO)[C@@H](O[C@@H]5O[C@@H](C)[C@H](O)[C@@H](O)[C@H]5O)[C@H](O)[C@H]4O)[C@@H](O)[C@H](O)[C@H]3O)CC[C@]3(C)C(CCC4[C@@]5(C)C[C@@H](O)[C@H](O)[C@@](C)(CO)C5CC[C@]43C)C2C1C` (stereo partly specified): the activity change, negative = cytotoxicity was 8.32% [at 9.29 µM] (inactive).
